# Screening results deposited in PubChem by Broad Institute.
# A selection follows.
# aSyn 5UTR act = Activators via SNCA 5'UTR binding, MLPCN. alpha-synuclein 5'UTR reporter, activators screen. activity score, % (tested at 7.5 µM), hits read low. 300,000 tested, 7.1% active. AID 1814; in the data active = activity score below about -60%
# * = called active by the depositor.
SMILES,aSyn 5UTR act
CCc1cc(C(=O)NNC(=S)Nc2cccc(C)c2)cs1,-129.8*
Cc1cc(C)c(NC(=O)Nc2ccc3c(c2)OCO3)c(C)c1,-70.7*
Cc1[nH]n(-c2ccccc2)c(=O)c1N=Nc1cccc(Cl)c1,-202.1*
COc1ccc(CNC(=O)c2ccc(-c3ccccc3)cc2)cc1,-114.7*
CC(CC(=O)Nc1nc2ccccc2[nH]1)c1ccccc1 (stereo unspecified),-188.5*
CC(C)c1ccc(S(=O)(=O)c2cc3cc(Br)ccc3oc2=O)cc1,-62.5*
COc1cc(NC(=O)c2c(OC)cccc2OC)ccc1NC(=O)c1cc2ccccc2o1,-205.4*
Cc1ccn2c(NC3CCCC3)c(-c3cccs3)nc2c1,-116.4*
COc1ccc(-c2nnc(-c3cccs3)o2)cc1OC,-148.4*
O=C(CNC(=O)c1sc2ccccc2c1Cl)NC1CC1,-118.3*
COc1ccc(CCCC(=O)Nc2ccccc2F)cc1,-118.1*
CC(C)Cc1cc(C(=O)NCc2ccco2)no1,-92.1*
CN1c2ccsc2/C(=N/Nc2ccccc2)CS1(=O)=O,-122.8*
COc1ccc(NC(=O)c2ccc3c(c2)OCO3)cc1Cl,-144.8*
CC1Cc2cc(/C=C3/SC(=S)NC3=O)ccc2O1 (stereo unspecified),-106.0*
COc1cccc(C(=O)Nc2ccc3c(c2)OCO3)c1OC,-128.1*
O=C(NC1CCCCC1)c1cc(-c2ccco2)on1,-128.4*
Cc1ccc(NC(=O)c2ccccc2NC(=O)c2cccs2)cc1,-80.1*
Cc1ccc2nc(-c3ccc(NS(=O)(=O)c4c(C)n(C)c(=O)n(C)c4=O)cc3)sc2c1,-94.4*
O=C(Cc1ccccc1)c1nc2ccccc2s1,-215.7*
Cc1cc(COc2ccccc2)oc1C(=O)O,-107.5*
CSc1nc2ncc(-c3ccsc3)c(N)n2n1,-62.1*
NC(=O)c1ccc(-c2ncc(-c3ccccc3)o2)cc1,-68.3*
COC(=O)c1ccc(N/C=C\C(=O)c2ccc3c(c2)OCO3)cc1,-133.3*
O=C(NCc1ccccc1)c1c(Cl)nc(Cl)c(Cl)c1Cl,99.2
SMILES,aSyn 5UTR act
c1ccc(CNc2nc3ccccc3[nH]2)cc1,-78.5*
Cc1cc(C(=O)Nc2ccc3c(c2)OCCO3)co1,-112.9*
Cc1ccccc1NC(=S)N=Nc1c(O)n(C)c2ccc(S(=O)(=O)N3CCOCC3)cc12,77.9
O=C(Nc1nc2c(F)c(F)c(F)cc2s1)c1ccco1,-178.7*
O=C(COc1ccc(Cl)cc1)Nc1ccc(Cl)cn1,-125.3*
C/C=C/c1ccc(OCC(=O)OCc2csc(Nc3ccc(C)cc3)n2)c(OC)c1,-176.8*
O=C(NC(=S)Nc1ccc(N2CCOCC2)c(Cl)c1)c1cccs1,-109.9*
Cc1ccccc1NC(=O)COc1ccc2c(c1)OC(C)(C)CC2=O,-87.7*
O=C(NC(=S)Nc1ccc(N2CCOCC2)cc1)c1ccco1,-108.2*
O=C(Nc1ccc(F)cc1F)Nc1ccc(F)cc1F,-86.6*
CCN(CC)c1ccc(/C=N/Nc2nc(C)cc(=O)[nH]2)c(O)c1,95.4
NC(=O)c1cnn(-c2ccc3ccccc3c2)c1N,-124.6*
CCn1cc(C(=O)NCc2ccco2)c(=O)c2cc(S(=O)(=O)N3CC(C)CC(C)C3)ccc21 (stereo unspecified),81.9
O=C(CC(=O)c1ccccc1)Nc1ccccn1,-130.1*
CCOc1ccc(S(=O)(=O)N(CC(=O)N/N=C/c2ccc(-c3ccc([N+](=O)[O-])cc3)o2)c2ccccc2)cc1,-71.9*
COC(=O)c1cnn(-c2nc(-c3ccccc3)cs2)c1N,-170.6*
COC(=O)C1C(=O)c2c([nH]c(C(=O)OC3CCCC3)c2C)CC1C (stereo unspecified),-131.3*
CCOc1cc(CNc2ccc3c(c2)CCC3)ccc1OC,-162.7*
COc1ccc(SCC(=O)c2cc(C)c(OC(=S)N(C)C)c(C)c2)cc1,-82.3*
Cc1ccc(NC(=O)Nc2nnc(-c3ccccc3F)s2)cc1,-84.5*
COCCn1c(C)cc(C(=O)COC(=O)c2ccc3ncsc3c2)c1C,-150.8*
CCOc1ccc2cc(/C=C/C(=O)c3ccco3)c(Cl)nc2c1,-172.2*
Cc1ccccc1/C=C/c1nc2ccccc2c(=O)[nH]1,-324.0*
CCOC(=O)/C=c1\s/c(=C\c2c(OC)ccc3ccccc23)c(=O)n1CC(=O)NCC1CCCO1 (stereo unspecified),70.8
Nc1c(-c2ccc(Cl)cc2)cnc2c(-c3ccc(F)cc3)cnn12,-95.2*
SMILES,aSyn 5UTR act
CCOc1ccc(C(=O)Nc2cccc(-c3ccc(N4CCOCC4)nn3)c2)cc1OCC,-69.2*
COc1ccc(C)cc1NC(=O)Nc1ccc(C(=O)N2CCCC2)cc1,-63.7*
COc1cc(SC)ccc1C(=O)Nc1ccc2c(c1)CCC2,-118.8*
Cc1csc(NC(=O)c2ccc(N3CCCC3=O)cc2)n1,101.0
N/C(=N\c1nc2ccccc2o1)NC(=O)c1ccccc1Br,-184.3*
C=CCn1c(C)cc(C(=O)CSc2nc3ccccc3o2)c1C,-136.5*
